Data taken from PubChem BioAssay (NCATS).
Records with an inconclusive call do not appear. The source made the active and inactive calls. Calls follow the shape of the dose curve; as a rule, active = well fitted cell-killing curve with a large enough effect; inconclusive = small, poorly fitted or top-dose-only effect; inactive = no such curve, though single readings can be large or run the other way. Non-standard residues stand in square brackets, D forms with d. Residues, ends and D or L forms follow the SMILES beside them. *: point of attachment. Sta = CC(C)C[C@H](N)[C@@H](O)CC(=O)O; Isovaleryl = CC(C)CC(=O)*

assay: qHTS of pediatric cancer cell lines to identify multiple opportunities for drug repurposing: Confirmatory screen for TC32 cells (AID 1347118); settings: TC32 Ewing sarcoma cells viability qHTS; series mostly up to 45.9 µM;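 also: cells exposed to compound for 48 h before the read; nearly all actives have a fitted effect of over 65% in size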
How it was run: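 qHTS, TC32, 48 h drug treatment, CellTiter-Glo luminescence as a proxy for metabolically active cells; primary top concentration 46 µM (MIPE 11-pt, NPC 8-pt); confirmatory 11-pt.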
Potency is read from the fitted curve at half-maximal effect.

SMILES | Potency
CN(C)c1ccc2nc3ccc(=[N+](C)C)cc-3sc2c1 | 2.61 µM (active)
CC1(C)C(=O)N(CCN2CCC(C(=O)c3ccc(F)cc3)CC2)c2ccccc21 | 7.37 µM (active)
CC(C)CC(=O)N[C@H](C(=O)N[C@H](C(=O)N[C@@H](CC(C)C)[C@@H](O)CC(=O)N[C@@H](C)C(=O)N[C@@H](CC(C)C)[C@@H](O)CC(=O)O)C(C)C)C(C)C (Isovaleryl-VV[Sta]A[Sta]-OH) | 5.85 µM (active)
CN(C)c1ccc(O)c2c1C[C@H]1C[C@H]3[C@H](N(C)C)C(=O)C(C(N)=O)=C(O)[C@@]3(O)C(=O)C1=C2O | 5.85 µM (active)
O=C(NCC1CCCCN1)c1cc(OCC(F)(F)F)ccc1OCC(F)(F)F (configuration not stated) | 5.22 µM (active)
Clc1ccc(C(Cn2ccnc2)OCc2ccsc2Cl)c(Cl)c1 (configuration not stated) | 11.7 µM (active)
CC(=O)O[C@H]1C(=O)[C@@]2(C)C([C@H](OC(=O)c3ccccc3)[C@]3(O)C[C@H](OC(=O)[C@H](O)[C@@H](NC(=O)c4ccccc4)c4ccccc4)C(C)=C1C3(C)C)[C@]1(OC(C)=O)CO[C@@H]1C[C@@H]2O (some centres not stated) | 0.0104 µM (active)
CCCCc1ccc2nc(NC(=O)OC)[nH]c2c1 | 0.293 µM (active)
Clc1ccc(C(Cn2ccnc2)OCc2ccc(Sc3ccccc3)cc2)c(Cl)c1 (configuration not stated) | 10.4 µM (active)
Oc1ccc(-c2nc(-c3ccc(F)cc3)c(-c3ccncc3)[nH]2)cc1 | 0.737 µM (active)
CCCOc1ccc2nc(NC(=O)OC)[nH]c2c1 | 0.928 µM (active)
Cc1nc(Nc2ncc(C(=O)Nc3c(C)cccc3Cl)s2)cc(N2CCN(CCO)CC2)n1 | inactive
